Compound activity: PubChem, National Center for Advancing Translational Sciences (NCATS)
The full list was thinned out, with hits kept by preference.
RGS12 GoLoco inh – RGS12 GoLoco-Gai1 interaction inhibition; P63096; Potency, µM (series often up to 61.6 µM), for inactives: at the top dose activity, negative = inhibition, hits mostly inhibitors; actives 0.44% (n = 230,000); AID 880; Gai1:RGS12 GoLoco peptide FP, rhodamine, 10 min; active = well fitted inhibition curve with a large enough effect, not every such curve was filed as active; inactive = no such curve, though single readings can be large or run the other way; note: nearly all actives have a fitted effect of over 30% in size
Target sequence (P63096 whole entry, looked up): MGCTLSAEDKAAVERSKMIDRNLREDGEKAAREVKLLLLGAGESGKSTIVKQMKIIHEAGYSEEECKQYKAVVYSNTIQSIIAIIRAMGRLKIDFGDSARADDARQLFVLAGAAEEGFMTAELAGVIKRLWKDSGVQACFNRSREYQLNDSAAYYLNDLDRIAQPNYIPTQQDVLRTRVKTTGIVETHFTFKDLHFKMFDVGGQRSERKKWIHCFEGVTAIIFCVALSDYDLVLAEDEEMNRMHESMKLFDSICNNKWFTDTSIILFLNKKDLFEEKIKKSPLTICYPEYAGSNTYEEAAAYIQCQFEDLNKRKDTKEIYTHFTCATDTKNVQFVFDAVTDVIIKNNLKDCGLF
APE1 inh-1 – APE1 (human) endonuclease inhibition; recombinant APE1, TAMRA/BHQ-2 abasic DNA cleavage fluorescence; Potency, µM (highest dose often 65.8 µM), inactives show at the highest dose activity change, negative = inhibition, usual class: inhibitors; actives 0.35% (n = 350,000); AID 2517;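 note: plate controls were vehicle for no effect and reference inhibitor for full effect; nearly all actives have a fitted effect of over 55% in size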
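0.75 nM APE1 + cpd, 15 min RT; start w/ 50 nM TAMRA/BHQ-2 THF-abasic dsDNA; kinetic fluor 525/598 nm ×3 reads @60 s; Δ(read3−read1); normalized to DMSO and NSC13755 control wells.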
RECQ1 inh – RECQ1 (human) helicase inhibition; Potency, µM (series often up to 57.3 µM), for the others: top-dose activity, negative = inhibition, usual class: inhibitors; RECQ1 DNA unwinding, red fluorescence kinetic read; AID 2549; P46063; actives 0.54% (n = 240,000);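 note: plate controls were vehicle for no effect and no enzyme for full effect; nearly all actives have a fitted effect of over 30% in size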
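50 nM RECQ1T1 preincubated 15 min with compound in Tris pH 8.0 buffer with MgCl2, DTT, Tween-20 and 2.5 ug/ml poly(dI-dC); started with 200 nM TAMRA/BHQ-2 forked duplex and 2 mM ATP. Unwinding read as fluorescence (525/598 nm), two reads 2 h apart.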
BLM helicase inh – inhibitors of human Bloom syndrome helicase BLM; actives 0.2% (n = 350,000); P54132; AID 2528; Potency, µM (doses to about 56.1 µM), for the others: top-dose activity change, negative = inhibition, usual class: inhibitors; recombinant BLM DNA unwinding, fluorescence dequenching;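 note: plate controls were vehicle for no effect and no enzyme for full effect; nearly all actives have a fitted effect of over 35% in size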
JMJD2E inh – blocks human JMJD2E demethylase activity; JMJD2E catalytic domain, FDH-coupled NADH fluorescence (FDH is formaldehyde dehydrogenase); actives 1.6% (n = 230,000); B2RXH2; AID 2147; Potency, µM (highest dose often 57.1 µM), without a hit: at the top dose activity change, negative = inhibition, usual class: inhibitors; active = well fitted inhibition curve with a large enough effect, not every such curve was filed as active; inconclusive = small, poorly fitted or top-dose-only effect, or another doubt; inactive = no such curve, though single readings can be large or run the other way;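 note: 0% = wells with enzyme and -100% = buffer wells without enzyme; nearly all actives have a fitted effect of over 50% in size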
L3MBTL1 inh – blocks human L3MBTL1 | Potency, µM (doses to about 57.1 µM), for inactives: top-dose activity, negative = inhibition, hits mostly inhibitors | Q9Y468 | actives 0.66% (n = 230,000) | AlphaScreen L3MBTL1–H3K9me1 peptide binding; note: nearly all actives have a fitted effect of over 60% in size
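AlphaScreen proximity signal between nickel-chelate acceptor and streptavidin donor beads (final 10 ug/mL) reports binding of 50 nM L3MBTL1 to 75 nM biotin-H3 K9me1 peptide; complex incubated with compounds 30 min at room temperature; cefsulodin titration as control.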
APE1 dye cs – counter-screen for APE1 inhibitors: DNA dye displacement; shares compounds with APE1 inh-1; DNA fluorescent dye displacement counterscreen, fluorescence; Potency, µM (titrated, usually from 28.5 µM), without a hit: top-dose activity change, negative = inhibition, most hits filed as inhibitors; actives 7% (n = 480);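 note: loss of thiazole orange fluorescence as the dye is displaced from duplex DNA; 0% = ThO with dsDNA and no compound and -100% = ThO without dsDNA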
EndoIV counter – counter-screen for APE1 inhibitors: inhibitors of E. coli endonuclease IV; actives 4% (n = 560); Potency, µM (top dose mostly 27.1 µM), inactives show at the top dose activity change, negative = inhibition, actives largely listed as inhibitors; shares compounds with APE1 inh-1; E. coli Endo IV, fluorogenic AP-site DNA cleavage; AID 2565;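 note: plate controls were uninhibited enzyme wells for no effect and no enzyme buffer wells for full effect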
APE1 inh-2 – APE1 (human) endonuclease inhibition, confirmation; shares compounds with APE1 inh-1; AID 2572; purified APE1, fluorogenic abasic-site DNA cleavage; Potency, µM (doses to about 57.1 µM), without a hit: at the highest dose activity change, negative = inhibition, usual class: inhibitors; actives 44% (n = 750); note: nearly all actives have a fitted effect of over 30% in size
APE1 FP inh – APE1 (human) DNA binding inhibition, fluorescence polarization | Potency, µM (series often up to 28.5 µM), inactives show at the highest dose activity, negative = inhibition, actives largely listed as inhibitors | AID 2573 | APE1 binding to TAMRA-labelled double-stranded DNA, fluorescence polarization displacement | actives 7% (n = 480) | shares compounds with APE1 inh-1
* = called active by the depositor; i = inactive; ? = inconclusive; . = not tested or not shown; [ ] = dose if it differs, or a comment. Unless noted, calls come from the whole dose curve; as a rule, active = well fitted curve in the direction sought with a large enough effect; inconclusive = small, poorly fitted or top-dose-only effect, or another doubt; inactive = no such curve, though single readings can be large; an effect the other way counts as inactive or inconclusive. Unless noted, % is set by controls: 0 for no effect and ±100 for the full control effect; potency is the fitted concentration of half-maximal effect.

SMILES | RGS12 GoLoco inh | APE1 inh-1 | RECQ1 inh | BLM helicase inh | JMJD2E inh | L3MBTL1 inh | APE1 dye cs | EndoIV counter | APE1 inh-2 | APE1 FP inh
Cc1nc(SCC(=O)NCc2ccco2)c2c3c(sc2n1)CCCC3 | 7% | 10% | 2% | -4% | 1% | -21% | . | . | . | .
CCCc1cc(C(=O)Cc2ccc(F)cc2)c(O)cc1O | 8% | -7% | -22% | -17% | -19% | -16% | . | . | . | .
CCOC(=O)c1noc2ncn(CC(=O)Nc3ccc(F)cc3Cl)c(=O)c12 | . | . | . | 1% | . | . | . | . | . | .
COc1cccc(/C=N/NC(=S)Nc2cccc(S(=O)(=O)N(C)C)c2)c1 | -34% | -1% | 2% | 1% | 0% | . | . | . | . | .
Cc1cccc(C)c1NC(=O)CN(C)C(=O)c1ccc(N2C(=O)CCC2=O)cc1 | . | 45% | . | . | . | 3% | . | . | . | .
Cc1cc(C=O)c(C)n1-c1ccc(Cl)c(C(=O)O)c1 | 3% | 5.6µM* | 28µM* | -3% | -21% | 4µM* | 6% | 8% | 8.9µM* | -23%
O=C(COc1ccc(Br)cc1Cl)c1ccc[nH]1 | 4% | 0% | i | -16% | -9% | ? | . | . | . | .
O=C(/C=C/c1ccc(I)cc1)c1ccc(B(O)O)cc1 | . | -6% | -22% | -16% | . | . | . | . | . | .
N[C@H](C(=O)O)[C@H]1C[C@@H]1C(=O)O | 11% | -6% | -3% | . | 7% | . | . | -25%[57.1 µM] | 2.5µM* | .
O=C(CSc1nnc(-c2cccc([S+](=O)([O-])N3CCCC3)c2)n1-c1ccccc1)Nc1ccc2c(c1)OCCO2 | . | 17% | . | . | . | . | . | . | . | .
COc1ccc2c(c1)c(=O)oc1cc3oc(C)c(C)c3cc12 | -4% | ? | -12% | -16% | 3% | . | 38% | -2% | 5.6µM* | -4%
C=C(Cl)COc1ccc2c(CCC)cc(=O)oc2c1 | 14% | 15% | -3% | -6% | ? | . | . | . | -27% | .
CC(C)Oc1ccc(CNC(=O)CCCN2C(=O)c3cccnc3Oc3ccc(Cl)cc32)cc1 | . | . | . | -4% | . | . | . | . | . | .
CCOC(=O)/C(C#N)=C\c1ccc(OC)c(OC)c1 | 12% | 2% | i | -2% | -9% | 5% | . | . | . | .
C[C@@H]1c2ccccc2Cn2cc3c(c21)C(=O)c1cccc(OP(=O)(O)OCc2ccccc2)c1C3=O | 7%[14.2 µM] | . | . | . | . | . | . | . | . | .
Cc1cc[n+](-c2[nH]c(=O)sc2/C=N/N=C(\[O-])c2ccccc2)cc1 | 12% | 14% | -3% | -1% | ? | ? | . | . | 40µM* | .
